# Results as given in ChEMBL document CHEMBL3988442, “University of Dundee, Small-Polar-MMV Screening Library” (2021).
# Out of some 38,000 compounds screened, about 1,200 (3.2%) showed an effect of 50% or more. The median lay at about -58%. This is one part of a sample in which strong results are shown more often than they occur.
# System: Plasmodium falciparum
# Assay: Calibr Malaria Delayed Death Assay SOP
# Assay type: functional, organism-based
# Parameters: scale not given: in the data most compounds retested in dose-response had high values
# Conditions: concentration 4.99e-06 (unit not given; other assays of the set use mol/L)
row,Structure (SMILES),Percent Effect
1,Cc1cc(F)c(S(=O)(=O)Nc2ccn(CCC#N)n2)cc1F,-82.35%
2,COc1cccc(CN2CCC3(CCN(c4ncc(F)cn4)CC3)C2)c1.O=C(O)C(F)(F)F,-47.02%
3,COCCN(C)C[C@@H]1CCC[C@@H]2CN(Cc3ccc(OC)nc3)C[C@@H]21.O=C(O)C(F)(F)F.O=C(O)C(F)(F)F,78.92%
4,Cc1cc2cc(CNC3CCN(CC(=O)N(C)C)CC3)oc2cc1C,-160%
5,C=C(C)CNCC1(O)CCCN(Cc2ccc(F)c(F)c2)C1=O (stereo unspecified),-91.62%
6,COc1ccc(N2CCC(N3CCOC(C(F)(F)F)C3)CC2)cc1 (stereo unspecified),-105.9%
7,O=C(N1CCCC1)N1CCC2(CCCN(CCOc3ccccc3)C2)C1.O=C(O)C(F)(F)F (stereo unspecified),-4.272%
8,COc1ccc(CNc2c(C)cnc3c2c(=O)n(C)c(=O)n3C)cc1,-41.96%
9,CCn1cc(CN2CCN(Cc3cccc(OC)c3)C(=O)C2)cc1C#N,47.6%
10,CC1CCCN(CCNC(=O)c2ccn(-c3ccc(F)cc3)n2)C1 (stereo unspecified),48.64%
11,Cc1oc(-c2nc(C#N)c(N(C)C)o2)cc1S(=O)(=O)N1CCCCCC1,-117.8%
12,Cc1noc(Cl)c1CCC(=O)N1CCN(CC(C)(C)O)CC1,-36.25%
13,CN1CCO[C@@H]2CN(S(=O)(=O)c3cccnc3)C[C@@H]2C1.O=C(O)C(F)(F)F.O=C(O)C(F)(F)F,-85.76%
14,OC1(CN2CCCC2)CCCN(Cc2cnc(-c3ccccc3)nc2)C1 (stereo unspecified),13.01%
15,CNC(=O)N1CCC2(CC1)c1ncc(-c3cccc(F)c3)n1CCN2C.O=C(O)C(F)(F)F,-80.59%
16,CCCC(NC(=O)c1ccc(C)cc1C)c1nnn[nH]1 (stereo unspecified),-70.8%
17,COCCn1ccc(=O)c(OCC(=O)Nc2cccc(OC)c2)c1C,-50.47%
18,CC(=O)N1CC[C@H]2[C@H](C[C@@H](CN3CCCC3)N2c2nccs2)C1.O=C(O)C(F)(F)F.O=C(O)C(F)(F)F,-53.97%
19,COc1ccccc1C1(CNc2ncc(S(N)(=O)=O)s2)CC1,-83.98%
20,c1ccc(CC2(CNCc3ncc[nH]3)CCC2)cc1,42.05%
21,N#Cc1cc(Cl)ccc1N1CCN(C(=O)C2CCC2)CC1,-79.7%
22,CCc1ccc(S(=O)(=O)N2CCCC(c3ncc[nH]3)C2)s1 (stereo unspecified),13.27%

row,Structure (SMILES),Percent Effect
1,CCN(CC)CC1CN(Cc2ccc(C)s2)Cc2nccn2C1.O=C(O)C(F)(F)F.O=C(O)C(F)(F)F (stereo unspecified),66.72%
2,Cc1cccc(NC(=O)C(C)Oc2ccc3c(c2)OCO3)n1 (stereo unspecified),-110.7%
3,Cc1ccc(C(CCNCCCN(C)C)C2CCOC(C)(C)C2)cc1.O=C(O)C(=O)O (stereo unspecified),83.16%
4,COc1ccccc1OC1CN(C(=O)Cc2c(C)nc3ccccn23)C1,-26.12%
5,COc1ccc(C(C)N2CCC(CO)CC2)cc1Cl (stereo unspecified),-19.12%
6,CCc1cc(N2CCC(NCCc3nc(C)c(C)s3)CC2)nc(C)n1,38.37%
7,O=C(Cc1ccn[nH]1)N1CCc2cc(Br)sc2C1,-31.09%
8,Cc1c(C(=O)N2CCOCC2)n(C)c2ccc(Cl)cc12.Cl,-79.72%
9,CN(C)C(=O)CN1CCN(Cc2coc(-c3cccc(F)c3)n2)CC1,-61.15%
10,COCCc1nnc(NC(=O)CCCc2ccccc2)o1,-177.1%
11,CN1CC2(CCN(CC3CC3)CC2)COc2ccccc2S1(=O)=O.O=C(O)C(F)(F)F,52.41%
12,Cc1ccc(C(=O)N2CCC3(CCC(=O)N(C(C)C)C3)CC2)c(O)c1,-20.48%
13,COc1ccc(S(=O)(=O)NCC(c2cccn2C)N(C)C)c(C)c1 (stereo unspecified),47.32%
14,CC[C@H]1CN2CC[C@H]1C[C@@H]2CNC(=O)c1ccco1,-30.73%
15,COc1ccc(CN2C[C@@H](O)[C@](O)(CNC(=O)c3ccccn3)C2)cc1,-63.46%
16,CCOc1ccc(Cl)cc1C(C(=O)O)N1CCCC1 (stereo unspecified),-0.3366%
17,O=C(CNC(=O)C1CC1)Nc1c(F)cccc1Oc1ccccc1,-53.44%
18,CN1CCN(Cc2ccccc2CNC(=O)c2ccc(Br)cc2)CC1,45.05%
19,Fc1ccc(CNCc2cc(Br)c3c(c2)OCO3)cc1,-20.04%
20,O=C(Cn1c(=O)oc2ccccc21)NCC1(O)CCc2ccccc21 (stereo unspecified),-139.2%
21,CN(Cc1cn(C2CCNCC2)nn1)CC1CCCO1 (stereo unspecified),-84.49%
22,CCCn1ncc2c(C(=O)NC(C)Cn3cccn3)cc(C3CC3)nc21 (stereo unspecified),-124.5%

row,Structure (SMILES),Percent Effect
1,O=C(COCC(=O)N(c1ccccc1)c1ccccc1)N1CCOCC1,-115.4%
2,CCc1ccc(OCC(O)CN2CCN(CC)CC2)cc1 (stereo unspecified),-62.39%
3,CC1N(c2cnn(C)c2)C(=O)COC12CCN(Cc1ccoc1)CC2 (stereo unspecified),-59.84%
4,Cc1ccncc1NS(=O)(=O)c1ccc(Cl)s1,-120.5%
5,O=C(O)C(F)(F)F.O=C(O)C(F)(F)F.c1cncc(OC[C@]23COC[C@H]2CN(Cc2nccs2)C3)c1,-94%
6,CCC(CO)NC(=O)NCc1cc(C#N)ccc1F (stereo unspecified),-31.58%
7,CC(=O)c1ccc(CNC(=O)c2c(C)cc(C)cc2C)nc1C,-62.27%
8,Cc1noc(C2CCC3(CCN(C(=O)c4ccncn4)CC3)O2)n1 (stereo unspecified),-45.98%
9,c1ccc(Cc2noc(CN3CCCC(Cn4cncn4)C3)n2)cc1 (stereo unspecified),-77.91%
10,Cc1oc(-c2cc(F)cc(F)c2)nc1CN1C[C@@H](C)NC[C@@H]1C,59.48%
11,Cc1noc(C(C)C)c1C(=O)NCC(c1ccsc1)N(C)C (stereo unspecified),17.17%
12,COCCN1C[C@H]2CCC[C@@H](CNc3ncccn3)[C@H]2C1.O=C(O)C(F)(F)F.O=C(O)C(F)(F)F,19.85%
13,O=C(NC1CCNCC1)C1(N2CCCCC2)Cc2ccccc2C1,62.66%
14,CN1CCCCCC1C(=O)N1CCN(c2ccccc2C#N)CC1 (stereo unspecified),59.17%
15,c1cc(-c2cnccn2)cc(-c2ccn(CCN3CCCC3)n2)c1,67.88%
16,COc1ccccc1N1CCC(CNCc2cccc(OC)c2OC)C1 (stereo unspecified),55.95%
17,Cc1csc(C2(NC(=O)CCNC(=O)C(C)(C)C)CCCC2)n1,-41.74%
18,O=C(O)C(F)(F)F.c1ccc(CN2CCC3(CC2)CC(Nc2nccs2)CO3)nc1 (stereo unspecified),73.68%
19,CN(C(=O)Cn1nc(-c2cccs2)ccc1=O)C1CCS(=O)(=O)C1 (stereo unspecified),-97.97%
20,O=C(CN1CCCC(c2ccn[nH]2)C1)Nc1nc2c(s1)CCC2 (stereo unspecified),89.1%
21,CSc1ccc(CN(CCO)C(=O)CCc2ccc(O)cc2)cc1,-83.46%
22,O=C(C1CCC2(CCN(Cc3cccnc3)CC2)CO1)N1CCCC1.O=C(O)C(F)(F)F.O=C(O)C(F)(F)F (stereo unspecified),-51.34%
